# Laboratory results from PubChem BioAssay (NCATS).
# Inconclusive results are not listed. Activity calls are given as the source filed them. Unless noted, calls come from the whole dose curve; as a rule, active = well fitted curve in the direction sought with a large enough effect; inconclusive = small, poorly fitted or top-dose-only effect, or another doubt; inactive = no such curve, though single readings can be large; an effect the other way counts as inactive or inconclusive.
# Columns and labels:
# [1] = molecular target: Lysosomal acid glucosylceramidase (Homo sapiens) (UniProt P04062); experiment: Glucocerebrosidase-p2 (AID 348; in the data active = potency below about 10 µM; note: potency is the fitted concentration of half-maximal effect); details: purified GBA, blue fluorogenic substrate, 40 min
# Lysosomal acid glucosylceramidase (Homo sapiens), sequence (P04062 whole entry, looked up): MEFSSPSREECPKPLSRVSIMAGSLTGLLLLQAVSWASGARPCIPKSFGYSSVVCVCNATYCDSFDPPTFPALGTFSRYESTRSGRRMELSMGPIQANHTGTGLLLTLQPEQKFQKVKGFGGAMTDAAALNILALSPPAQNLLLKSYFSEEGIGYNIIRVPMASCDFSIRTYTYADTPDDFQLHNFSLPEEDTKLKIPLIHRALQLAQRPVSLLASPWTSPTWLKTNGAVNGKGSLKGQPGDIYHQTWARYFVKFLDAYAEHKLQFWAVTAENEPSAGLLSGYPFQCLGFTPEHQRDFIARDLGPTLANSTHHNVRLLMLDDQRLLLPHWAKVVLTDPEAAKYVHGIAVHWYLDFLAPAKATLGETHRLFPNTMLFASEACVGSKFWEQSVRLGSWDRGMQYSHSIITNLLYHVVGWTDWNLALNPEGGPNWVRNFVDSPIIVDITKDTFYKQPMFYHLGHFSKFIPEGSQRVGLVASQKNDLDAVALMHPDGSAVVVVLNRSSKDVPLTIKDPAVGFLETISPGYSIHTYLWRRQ
# Procedure, shortened: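 Normal human glucocerebrosidase (0.2 nM) with blue fluorogenic substrate (80 uM final) in citrate/phosphate pH 5.9 with 10mM sodium taurocholate, 0.01% tween-20; 40 min RT, NaOH/glycine stop; fluorescence Ex 365/Em 440; AC50 from a titration from 0.6 nM upwards.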
# [2] = AP1 Signaling Pathway (AID 357; active = well fitted curve in either direction with a large enough effect, not every such curve was filed as active;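 note: ME-180 reporter cells stimulated with EGF at its EC50 level; % is set by controls: 0 for no effect and ±100 for the full control effect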); details: ME-180 AP-1-bla reporter, EGF-induced, beta-lactamase ratio, 5 h; at 7.69 µM (top of the series) unless noted
# Procedure, shortened: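 Read-out was the 460nm/530nm emission ratio (excitation 405nm) after CCF4 loading for 2.5 hours at room temperature. Cells carried an AP-1-driven beta-lactamase reporter, were stimulated with EC50 EGF plus compound for 5 hours, and AC50 values came from titrations.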
# [3] = molecular target: Cytochrome P450 1A2 (Homo sapiens) (UniProt P05177); experiment: p450-cyp1a2 (AID 410; calls by dose curve; note: potency is the fitted concentration of half-maximal effect;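 for activity change, negative = inhibition: -100% = full effect of reference inhibitor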); details: recombinant CYP1A2, luciferin-ME demethylation, luminescence; series mostly up to 57 µM
# Cytochrome P450 1A2 (Homo sapiens), sequence (P05177 whole entry, looked up): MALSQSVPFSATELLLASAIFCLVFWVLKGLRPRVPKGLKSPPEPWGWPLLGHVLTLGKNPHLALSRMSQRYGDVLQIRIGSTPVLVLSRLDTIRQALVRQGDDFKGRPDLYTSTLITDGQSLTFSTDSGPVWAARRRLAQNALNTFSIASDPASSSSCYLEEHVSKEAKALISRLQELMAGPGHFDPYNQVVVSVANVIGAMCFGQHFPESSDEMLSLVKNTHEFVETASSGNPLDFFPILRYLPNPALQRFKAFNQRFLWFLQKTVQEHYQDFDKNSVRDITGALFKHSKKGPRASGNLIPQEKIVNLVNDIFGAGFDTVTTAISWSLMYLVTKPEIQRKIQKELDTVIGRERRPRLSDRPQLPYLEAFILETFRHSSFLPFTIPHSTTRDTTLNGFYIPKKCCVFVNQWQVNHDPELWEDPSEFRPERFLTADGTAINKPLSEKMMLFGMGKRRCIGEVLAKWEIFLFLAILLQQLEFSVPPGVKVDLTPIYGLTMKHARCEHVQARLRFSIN
# Procedure, shortened: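 O-Demethylation of luciferin 6' methyl ether by human CYP1A2 is monitored as luciferase luminescence. Substrate sits at Km (100uM); enzyme is 20nM. Values are scaled to 57 uM furafylline as maximal inhibition.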
# [4] = NFAT Signaling Pathway (AID 444; active = well fitted curve in either direction with a large enough effect, not every such curve was filed as active;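 note: carbachol stimulus at about its EC50 of 1 µM final; % is set by controls: 0 for no effect and ±100 for the full control effect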); details: Jurkat NFAT-bla M1, carbachol, beta-lactamase ratio, 5 h; at 7.69 µM (top of the series) unless noted
# Procedure, shortened: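 Jurkat cells with NFAT-driven β-lactamase reporter and co-expressed M1 receptor, stimulated with carbachol (final 1 uM, ~EC50), compound titration, 5 h at 37 °C. CCF4 loaded 1 h at RT; 460/530 nm ratio gave %activity and AC50.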
# [5] = Stat Signaling Pathway (AID 446; active = well fitted curve in either direction with a large enough effect, not every such curve was filed as active;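 note: ME-180 cervical cancer cells given 40 pM IL-6 alongside compound; SIE-controlled beta-lactamase reporter measured as 460/530 nm FRET emission ratio; % is set by controls: 0 for no effect and ±100 for the full control effect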); details: ME-180 SIE beta-lactamase reporter, IL-6 stimulated, 5 h; at 7.69 µM (top of the series) unless noted
# Procedure, shortened: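 FRET read-out (405 nm excitation, 460/530 nm emission) of a beta-lactamase reporter under a STAT-inducible element in ME-180 cervical carcinoma cells. Cells with compound receive 40 pM IL-6 for 5 h. Values are normalised to AC90 stimulation and AC90 JAK-inhibitor controls.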
# [6] = molecular target: Glucocorticoid receptor (Homo sapiens) (UniProt P04150); experiment: GR-GFP Redistribution (AID 450;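 active = compounds whose dose series gives a full or clear partial fitted curve of increased nuclear translocation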; note: potency is the fitted concentration of half-maximal effect); details: U2OS GR-GFP nuclear translocation, laser cytometry, 2 h
# Glucocorticoid receptor (Homo sapiens), sequence (P04150 whole entry, looked up, the tested form may be a part): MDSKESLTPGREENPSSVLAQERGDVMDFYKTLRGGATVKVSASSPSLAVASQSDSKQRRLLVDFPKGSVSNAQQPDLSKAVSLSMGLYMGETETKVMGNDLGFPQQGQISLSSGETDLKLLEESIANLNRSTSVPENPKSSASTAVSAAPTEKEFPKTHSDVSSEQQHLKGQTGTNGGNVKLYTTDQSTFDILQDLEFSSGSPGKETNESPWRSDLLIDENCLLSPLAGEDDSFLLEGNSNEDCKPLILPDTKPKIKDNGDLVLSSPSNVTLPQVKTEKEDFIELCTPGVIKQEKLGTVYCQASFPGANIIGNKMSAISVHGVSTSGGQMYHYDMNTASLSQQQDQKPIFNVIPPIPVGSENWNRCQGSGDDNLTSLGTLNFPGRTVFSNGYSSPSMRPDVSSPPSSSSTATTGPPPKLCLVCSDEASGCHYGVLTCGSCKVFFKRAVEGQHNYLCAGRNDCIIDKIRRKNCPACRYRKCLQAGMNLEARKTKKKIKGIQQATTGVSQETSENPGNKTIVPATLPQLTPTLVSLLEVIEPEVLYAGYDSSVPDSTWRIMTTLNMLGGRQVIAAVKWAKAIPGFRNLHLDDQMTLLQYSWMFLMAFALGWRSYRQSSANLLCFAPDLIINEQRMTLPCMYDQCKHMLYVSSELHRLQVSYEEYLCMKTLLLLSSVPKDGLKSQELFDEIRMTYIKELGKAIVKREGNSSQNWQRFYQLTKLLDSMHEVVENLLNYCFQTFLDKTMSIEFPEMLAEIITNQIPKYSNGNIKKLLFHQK
# [7] = molecular target: Glucocorticoid receptor (Homo sapiens) (UniProt P04150); experiment: GR-EFC Redistribution (AID 451; calls by dose curve; note: potency is the fitted concentration of half-maximal effect); details: CHO-K1 GR-EFC translocation, beta-gal luminescence, 2 h
# Procedure, shortened: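 CHO-K1 cells expressing nuclear EA and GR-ED fragments of b-gal; compounds titrated up to 46 uM final, 2 h at 37 C. GR nuclear translocation read as complemented b-gal luminescence after 1 h RT detection.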
# [8] = molecular target: Mitogen-activated protein kinase 10 (Mus musculus) (UniProt Q61831); experiment: JNK3 AlphaScreen Assay (AID 530; active = well fitted curve in either direction with a large enough effect, not every such curve was filed as active;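 note: kinase came from lysate of stimulated human HepG2 cells; signal reports phosphorylation of biotinylated GST-cJun 1-79 at Ser73 with 10 µM ATP; % is set by controls: 0 for no effect and ±100 for the full control effect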); details: JNK3 lysate, c-Jun phosphorylation; series mostly up to 57.1 µM
# Procedure, shortened: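 Activity was read by AlphaScreen after JNK3-containing HepG2 lysate (cytokine pre-activated) phosphorylated biotinylated GST-cJun with 10 uM ATP at room temperature. Phospho-Ser73 cJun antibody with Protein-A acceptor beads provided detection.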
# [9] = molecular target: 3',5'-cyclic-AMP phosphodiesterase 4B (Homo sapiens) (UniProt Q07343); experiment: qHTS Assay for Inhibitors of PDE-IV (AID 607; active = well fitted activation curve with a large enough effect in the main read-out, with a control signal flat, not every such curve was filed as active; note: % of control where 0% means no effect); details: HEK293 ACTOne CNG channel cells, membrane potential fluorescence; series mostly up to 22.9 µM
# 3',5'-cyclic-AMP phosphodiesterase 4B (Homo sapiens), sequence (Q07343 whole entry, looked up): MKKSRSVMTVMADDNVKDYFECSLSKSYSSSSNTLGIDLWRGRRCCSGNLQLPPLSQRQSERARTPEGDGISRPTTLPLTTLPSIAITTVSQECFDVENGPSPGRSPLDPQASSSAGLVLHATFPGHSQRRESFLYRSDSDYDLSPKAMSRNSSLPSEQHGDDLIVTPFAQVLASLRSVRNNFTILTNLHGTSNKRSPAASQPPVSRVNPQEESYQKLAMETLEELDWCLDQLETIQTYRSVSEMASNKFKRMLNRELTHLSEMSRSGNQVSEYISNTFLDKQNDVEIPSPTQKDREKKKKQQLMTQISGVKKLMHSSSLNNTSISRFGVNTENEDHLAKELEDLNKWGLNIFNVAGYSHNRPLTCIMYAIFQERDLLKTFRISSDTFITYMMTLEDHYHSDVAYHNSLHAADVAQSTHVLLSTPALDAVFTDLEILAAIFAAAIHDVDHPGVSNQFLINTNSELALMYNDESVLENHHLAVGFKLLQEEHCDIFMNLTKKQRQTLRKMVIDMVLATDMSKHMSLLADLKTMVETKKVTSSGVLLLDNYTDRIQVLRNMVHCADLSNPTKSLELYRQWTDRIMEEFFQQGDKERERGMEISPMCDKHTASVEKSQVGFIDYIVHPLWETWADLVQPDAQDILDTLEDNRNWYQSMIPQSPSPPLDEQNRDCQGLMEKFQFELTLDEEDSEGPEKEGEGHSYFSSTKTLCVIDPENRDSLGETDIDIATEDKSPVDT
# Procedure, shortened: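 Cell-based read-out of cAMP via a modified cyclic nucleotide-gated channel and membrane potential dye (535/590 nm) in HEK293 cells expressing PDE4 endogenously. Compounds tested up to 22.9 uM final; 100 uM RO 20-1724 reference.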
# [10] = molecular target: Cytochrome P450 3A4 (Homo sapiens) (UniProt P08684); experiment: qHTS Assay for Inhibitors and Substrates of Cytochrome P450 3A4 (AID 884); details: recombinant CYP3A4, Luciferin-PPXE luminescence; series mostly up to 57.1 µM; note: potency is the fitted concentration of half-maximal effect; nearly all actives have a fitted effect of over 50% in size
# Cytochrome P450 3A4 (Homo sapiens), sequence (P08684 whole entry, looked up): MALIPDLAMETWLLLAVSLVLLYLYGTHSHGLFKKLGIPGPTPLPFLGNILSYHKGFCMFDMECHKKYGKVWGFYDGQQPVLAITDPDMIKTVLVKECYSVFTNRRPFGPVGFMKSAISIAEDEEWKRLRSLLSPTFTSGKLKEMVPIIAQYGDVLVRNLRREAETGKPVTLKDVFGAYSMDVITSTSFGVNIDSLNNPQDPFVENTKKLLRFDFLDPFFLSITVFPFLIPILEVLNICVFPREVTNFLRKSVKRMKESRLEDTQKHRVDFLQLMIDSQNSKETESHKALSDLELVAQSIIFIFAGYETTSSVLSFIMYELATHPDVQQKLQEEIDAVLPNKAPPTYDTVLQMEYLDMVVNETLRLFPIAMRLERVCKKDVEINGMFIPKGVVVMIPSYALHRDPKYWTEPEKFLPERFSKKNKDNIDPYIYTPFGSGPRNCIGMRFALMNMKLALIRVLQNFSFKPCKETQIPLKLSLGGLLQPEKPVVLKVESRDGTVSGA
# Procedure, shortened: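 Luminescent readout of luciferin produced by CYP3A4 (20 nM) dealkylation of Luciferin-PPXE, 25 uM (its KM). NADPH-driven reaction ran 60 min at RT after 10 min compound preincubation; data scaled to 57 uM ketoconazole as 100% inhibition.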
# [11] = molecular target: Cytochrome P450 3A4 (Homo sapiens) (UniProt P08684); experiment: qHTS Assay for Activators of Cytochrome P450 3A4 (AID 885); details: recombinant CYP3A4, Luciferin-PPXE luminescence, 60 min; series mostly up to 57.1 µM; note: nearly all actives have a fitted effect of over 65% in size
# Procedure, shortened: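 Luminescent readout of luciferin formed from 25 uM Luciferin-PPXE (KM level) by 20 nM CYP3A4 in 200 mM KPO4, with 60 min NADPH-driven reaction at room temperature after 10 min compound exposure. Ketoconazole (57 uM) defined 100% inhibition.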
# [12] = qHTS Assay for Lipid Storage Modulators (AID 1519; calls by dose curve); details: Drosophila S3 cells, BODIPY lipid droplet/cell ratio, laser cytometry, cells loaded with oleic acid; for activity change, negative = inhibition: at 57.5 µM (top of the series)
# Procedure, shortened: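 Cells seeded at 5,000 per well were treated with compounds over a concentration series and loaded with oleic acid (400 uM, as added). Lipid droplet fluorescence (488 nm excitation, 500-530 nm channel) was read by laser-scanning cytometry and normalized to 20 uM Triacsin C.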
# [13] = molecular target: Ubiquitin carboxyl-terminal hydrolase 1 (Homo sapiens) (UniProt O94782); experiment: Inhibitors of USP1/UAF1: Pilot qHTS (AID 504865); details: purified USP1/UAF1, Ub-rhodamine cleavage fluorescence; series mostly up to 54.9 µM; note: nearly all actives have a fitted effect of over 35% in size; note: potency is the fitted concentration of half-maximal effect
# Ubiquitin carboxyl-terminal hydrolase 1 (Homo sapiens), sequence (O94782 whole entry, looked up): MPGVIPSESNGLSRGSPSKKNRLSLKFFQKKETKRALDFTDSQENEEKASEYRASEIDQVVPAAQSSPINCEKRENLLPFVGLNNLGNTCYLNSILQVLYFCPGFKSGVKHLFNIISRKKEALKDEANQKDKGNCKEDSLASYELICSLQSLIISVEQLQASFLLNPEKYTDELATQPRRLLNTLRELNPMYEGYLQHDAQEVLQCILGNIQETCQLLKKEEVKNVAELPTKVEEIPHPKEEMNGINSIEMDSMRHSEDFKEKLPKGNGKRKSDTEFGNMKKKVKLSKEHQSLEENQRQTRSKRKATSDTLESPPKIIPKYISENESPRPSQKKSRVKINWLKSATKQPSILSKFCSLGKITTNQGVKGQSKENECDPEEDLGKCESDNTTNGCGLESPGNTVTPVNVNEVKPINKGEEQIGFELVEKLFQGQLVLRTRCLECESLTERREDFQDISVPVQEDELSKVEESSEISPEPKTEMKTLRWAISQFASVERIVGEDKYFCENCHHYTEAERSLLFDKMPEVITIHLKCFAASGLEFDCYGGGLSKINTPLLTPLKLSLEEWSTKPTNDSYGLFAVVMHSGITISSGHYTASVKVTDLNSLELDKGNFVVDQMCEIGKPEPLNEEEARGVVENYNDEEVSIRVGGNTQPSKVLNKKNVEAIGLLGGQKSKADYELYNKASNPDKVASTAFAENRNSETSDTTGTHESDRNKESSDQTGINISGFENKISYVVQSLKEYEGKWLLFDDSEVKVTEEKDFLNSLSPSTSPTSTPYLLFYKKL
# Procedure, shortened: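 1nM USP1/UAF1 + cpd, 15 min RT; start w/ Ub-Rho 150nM final; kinetic FL 480/540 nm, 6 reads q60 s. Buffer 50mM HEPES pH 7.8, 0.5mM EDTA, 1mM TCEP, 0.01% Tween-20, 0.1 mg/ml BSA.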
# [14] = Primary qHTS for small molecule stabilizers of the endoplasmic reticulum resident proteome: Secreted ER Calcium Modulated Protein (SERCaMP) assay (AID 1508630); details: SH-SY5Y GLuc-SERCaMP (Gaussia luciferase released on ER calcium loss) secretion, thapsigargin, luminescence; series mostly up to 38.4 µM; note: % is set by controls: 0 for no effect and ±100 for the full control effect
# Procedure, shortened: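 The SH-SY5Y reporter protocol was run at 3 concentrations up to 38.3 uM (primary) or 11 concentrations (follow-up): 16 h compound, 100 nM thapsigargin for 4 h, then extracellular luciferase luminescence.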
# [15] = Confirmation and Secondary Assay for Modulators of Hemoglobin Beta Chain Splicing at IVS2 654 locus (AID 910); details: HeLa EGFP-654 splicing reporter, GFP fluorescence, 48 h; series mostly up to 38.3 µM;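 note: HeLa cells stably carrying EGFP split by mutant beta-globin IVS2-654 intron; % of control where 0% means no effect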
# Procedure, shortened: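 HeLa cells stably expressing EGFP interrupted by β-globin IVS2-654 intron, seeded overnight in Opti-MEM/2% FCS, then treated 2 days at 37 °C. Restored splicing read as total peak GFP intensity per well by laser scanning cytometry (488 nm excitation, 500–520 nm emission); 500 nM antisense PNA as control.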
# [16] = Confirmation and Secondary Assay for Modulators of Hemoglobin Beta Chain Splicing at IVS2 705 locus (AID 930); details: HeLa EGFP-705 splicing reporter, GFP fluorescence, 48 h; series mostly up to 38.3 µM;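 note: HeLa cells stably expressing the EGFP-705 splicing reporter; GFP fluorescence per well restored by corrected splicing of the IVS2-705 intron in EGFP; % of control where 0% means no effect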
# Procedure, shortened: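 HeLa IVS2-705 EGFP reporter cells, 500/well, compound 2 d at 37C; correct splicing yields fluorescent EGFP. Control: 500 nM antisense PNA. Read-out: total peak GFP intensity.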
# [17] = molecular target: Cytochrome P450 2C19 (Homo sapiens) (UniProt P33261); experiment: qHTS Assay for Inhibitors and Substrates of Cytochrome P450 2C19 (AID 899); details: recombinant CYP2C19, luciferin-H EGE luminescence; series mostly up to 57.1 µM; note: potency is the fitted concentration of half-maximal effect; nearly all actives have a fitted effect of over 60% in size
# Cytochrome P450 2C19 (Homo sapiens), sequence (P33261 whole entry, looked up): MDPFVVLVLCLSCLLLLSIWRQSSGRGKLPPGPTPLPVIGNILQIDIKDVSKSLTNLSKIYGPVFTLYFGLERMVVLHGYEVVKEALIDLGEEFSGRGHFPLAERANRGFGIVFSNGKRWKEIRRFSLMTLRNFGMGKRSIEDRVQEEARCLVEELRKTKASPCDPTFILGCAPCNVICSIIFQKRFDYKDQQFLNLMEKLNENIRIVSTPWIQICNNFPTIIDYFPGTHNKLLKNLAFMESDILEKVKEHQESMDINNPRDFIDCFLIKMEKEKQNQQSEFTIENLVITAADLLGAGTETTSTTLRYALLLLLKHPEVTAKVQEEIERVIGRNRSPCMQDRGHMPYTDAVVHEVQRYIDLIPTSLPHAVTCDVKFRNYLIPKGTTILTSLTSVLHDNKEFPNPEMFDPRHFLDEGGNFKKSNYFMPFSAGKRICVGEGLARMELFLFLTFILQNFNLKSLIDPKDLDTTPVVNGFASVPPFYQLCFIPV
# Procedure, shortened: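 Signal comes from luciferase acting on luciferin released by CYP2C19-mediated hydroxylation of Luciferin-H EGE, 10uM (KM). Assay mix: 5nM enzyme, 50mM KPO4; 60 min at 37C with NADPH regeneration. Data normalized against 57uM ketoconazole.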
# [18] = qHTS Assay for Identification of Small Molecule Agonists for Hypoxia Response Element Signaling Pathway (AID 914; active = well fitted activation curve with a large enough effect in the signal ratio, with a control signal flat, not every such curve was filed as active; the % refers to the signal ratio; note: % of control where 0% means no effect); details: ME-180 (cervical carcinoma) HRE-bla reporter, beta-lactamase ratio, CoCl2, 17 h; activation: stronger effect = higher value
# Procedure, shortened: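 HRE-bla ME-180 assay for agonist-like enhancement of an EC50 CoCl2 stimulus: 17 h at 37 degrees Celsius, CCF4 for 2.5 h, ratiometric 460/530 nm signal converted to %Activity and fitted to AC50.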
# [19] = measured here: cell count channel max response
# [20] = measured here: lipid channel max response
SMILES,Potency [1],"activity change, negative = inhibition [2]",Potency [3],"activity change, negative = inhibition [4]","activity, negative = inhibition [5]",Potency [6],Potency [7],outcome [8],Potency [9],Potency [10],Potency [11],"activity change, negative = inhibition [12]","max response [12, 19] [%]","max response [12, 20] [%]",Potency [13],Potency [14],outcome [15],outcome [16],Potency [17],activation [18]
c1ncc(-c2ccoc2)c(NC2CC2)n1,> 11.4 µM (inactive),16.6% (inactive),15.8 µM (active),5.32% (inactive),4.55% (inactive),> 46 µM (inactive),> 46 µM (inactive),inactive,inactive,7.94 µM (active),inactive,3.62% (inactive),21.6,22.6,28.2 µM (active),inactive,,,,
O=c1cnc2cnc(N3CCOCC3)nc2n1C1CC1,> 11.4 µM (inactive),18.1% (inactive),6.31 µM (active),-1.07% (inactive),-6.14% (inactive),> 9.22 µM (inactive),> 46 µM (inactive),inactive,inactive,,,1.43% (inactive),8.4,8.8,inactive,inactive,,,,
COCCNc1ccnc(-c2ccccc2CN(C)C)n1,> 11.4 µM (inactive),3.13% (inactive),5.01 µM (active),-0.192% (inactive),11.3% (inactive),> 46 µM (inactive),> 46 µM (inactive),inactive,inactive,,,1.95% (inactive),-5.81,7.72,inactive,inactive,inactive,inactive,,
CN1CCN(c2cc(-c3ccccc3C(F)(F)F)ncn2)CC1,> 11.4 µM (inactive),8.33% (inactive),12.6 µM (active),-29.9% (inactive),8.15% (inactive),> 46 µM (inactive),> 46 µM (inactive),inactive,inactive,,,9.46% (inactive),20.3,26.3,inactive,inactive,inactive,inactive,,
CNc1ccnc(-c2ccccc2CN(C)C)n1,> 11.4 µM (inactive),-3.79% (inactive),12.6 µM (active),-12.6% (inactive),-6.7% (inactive),> 46 µM (inactive),> 46 µM (inactive),inactive,inactive,,,2.03% (inactive),-5.53,2.14,inactive,inactive,inactive,inactive,,
O=C(O)C1CCN(c2ncnc3ccc(-c4ccccc4C(F)(F)F)cc23)CC1,> 11.4 µM (inactive),-20.1% (inactive),inactive,6.97% (inactive),-9.2% (inactive),> 46 µM (inactive),> 46 µM (inactive),inactive,,,inactive,4.82% (inactive),14.4,20.7,inactive,inactive,inactive,inactive,,
COc1cccc(-c2nccc(NCc3cccc(C)c3)n2)c1,> 11.4 µM (inactive),-15.4% (inactive),0.316 µM (active),-2.73% (inactive),-25.6% (inactive),> 46 µM (inactive),> 46 µM (inactive),inactive,inactive,3.98 µM (active),inactive,7.01% (inactive),-6.39,-3.6,35.5 µM (active),inactive,inactive,inactive,6.31 µM (active),
N#Cc1cccc(-c2cc(NCc3cccs3)ncn2)c1,> 11.4 µM (inactive),-6.14% (inactive),0.794 µM (active),12.6% (inactive),-3.35% (inactive),> 46 µM (inactive),> 46 µM (inactive),inactive,inactive,,inactive,3.14% (inactive),-10.3,-10.9,inactive,inactive,inactive,inactive,,
COc1ccc2[nH]cc(CCNc3ncncc3-c3ccc(N(C)C)cc3)c2c1,> 11.4 µM (inactive),-27.6% (inactive),0.251 µM (active),4.01% (inactive),-7.73% (inactive),> 46 µM (inactive),> 46 µM (inactive),,,0.501 µM (active),inactive,5.88% (inactive),5.01,11,inactive,inactive,inactive,inactive,1.58 µM (active),
Cc1noc(C)c1-c1cc(NCc2ccccc2)ncn1,> 11.4 µM (inactive),-3.94% (inactive),5.01 µM (active),-10.6% (inactive),-12.8% (inactive),> 46 µM (inactive),> 46 µM (inactive),inactive,inactive,,,9.87% (inactive),11.1,18,inactive,inactive,inactive,inactive,,
Cc1cnc(CNc2ncncc2-c2ccc(C(=O)N(C)C)cc2)cn1,> 11.4 µM (inactive),5.94% (inactive),20 µM (active),2.85% (inactive),9.42% (inactive),> 46 µM (inactive),> 46 µM (inactive),inactive,inactive,,inactive,10.8% (inactive),16,28.5,inactive,inactive,inactive,inactive,,0.757% (inactive)
